TEAD-YAP inh: TEAD-YAP interaction inhibition, primary screen, TEAD-YAP interaction inhibitor project, luminescence, HEK-TIYL cells; inhibition, % at 9.12 µM; TEAD-Gal4/YAP UAS-luciferase luminescence; AID 1259422, 2018; 640,000 tested, 1.4% active; in the data active = inhibition above about 32%
FBW7 act: FBW7 E3 ligase activators, primary screen, biochemical, AlphaScreen, human; AID 1259310, 2017; normalized activity (activation), % at 26.1 µM; 650,000 tested, 0.13% active; F-box/WD repeat-containing protein 7 (Homo sapiens), Q969H0; AlphaScreen FBW7–phospho-cyclin E peptide binding, activator screen; in the data active = normalized activity above about 1.9%;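 also: purified mutant Fbw7 with reduced substrate affinity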
MITF inh: MITF inhibitors, primary screen, biochemical, AlphaScreen, human; Microphthalmia-associated transcription factor (Homo sapiens), O75030; AlphaScreen MITF homodimerization, bead proximity signal; inhibition, % at 2.6 µM; 650,000 tested, 0.91% active; in the data active = inhibition above about 50%
Target sequence (O75030 whole entry, looked up): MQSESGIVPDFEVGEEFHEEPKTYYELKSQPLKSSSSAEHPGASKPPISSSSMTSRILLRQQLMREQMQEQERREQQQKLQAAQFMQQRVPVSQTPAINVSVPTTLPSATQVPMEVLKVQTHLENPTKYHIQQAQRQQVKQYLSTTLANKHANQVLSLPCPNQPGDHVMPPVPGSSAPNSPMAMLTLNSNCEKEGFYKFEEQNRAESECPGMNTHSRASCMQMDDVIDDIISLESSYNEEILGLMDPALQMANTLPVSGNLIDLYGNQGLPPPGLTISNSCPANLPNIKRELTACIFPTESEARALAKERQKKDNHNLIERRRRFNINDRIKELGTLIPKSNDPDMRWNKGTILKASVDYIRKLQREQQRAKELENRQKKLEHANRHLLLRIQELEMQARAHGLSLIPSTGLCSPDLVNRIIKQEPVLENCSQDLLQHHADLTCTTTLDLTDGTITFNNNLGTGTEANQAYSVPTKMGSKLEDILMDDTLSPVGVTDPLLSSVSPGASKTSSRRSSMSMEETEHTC
GPR151 activ: activators of human GPR151, primary screen, cell-based, PathHunter beta-arrestin, luminescence. G-protein coupled receptor 151 (Homo sapiens), Q8TDV0. PathHunter beta-arrestin GPR151 cells. activation, % at 11.2 µM. 650,000 tested, 1% active. AID 1508602, 2020; in the data active = activation above about 4.9%
Numbers stand for hits. Shown are actives, neighbours in structure and some others; about 3.5% of the full set was active somewhere.

How did Cc1cccc(C)c1NC(=O)CSC1=C(C#N)C(c2ccco2)C2=C(CCCC2=O)N1 (configuration not stated) do in these assays?
TEAD-YAP inh: inactive; FBW7 act: inactive; MITF inh: inactive; GPR151 activ: inactive

How did Cn1c2ccccc2n2c(SCC(=O)O)nnc12 do in these assays?
TEAD-YAP inh: inactive; FBW7 act: inactive; MITF inh: inactive; GPR151 activ: inactive

How did COc1ccc2ccccc2c1CN1CCN(C)C(CCO)C1 (configuration not stated) do in these assays?
TEAD-YAP inh: inactive; FBW7 act: inactive; MITF inh: inactive; GPR151 activ: inactive

How did Cc1ccc(/C=C2/SC(=S)N(c3ccc(O)c(C(=O)O)c3)C2=O)o1 do in these assays?
TEAD-YAP inh: inactive; FBW7 act: inactive; MITF inh: 83; GPR151 activ: inactive

Results for CCOc1ccc(N(C(C)C(=O)Nc2ccccc2OCC)S(C)(=O)=O)cc1 (configuration not stated) ?
TEAD-YAP inh: 54; FBW7 act: inactive; MITF inh: inactive; GPR151 activ: inactive

How did COc1ccccc1NC(=O)C(=O)N/N=C/c1ccc2c(c1)OCO2 do in these assays?
TEAD-YAP inh: inactive; FBW7 act: inactive; MITF inh: inactive; GPR151 activ: inactive

Results for COc1ccc(S(=O)(=O)N(CC(=O)Nc2ccc(F)cc2)c2ccc(C)cc2)cc1 ?
TEAD-YAP inh: inactive; FBW7 act: inactive; MITF inh: inactive; GPR151 activ: inactive

How did O=C(N/N=C/c1ccc(O)cc1O)c1ccc[n+](CCO)c1 do in these assays?
TEAD-YAP inh: inactive; FBW7 act: inactive; MITF inh: 101.5; GPR151 activ: inactive

What do the screens show for `CCOC(=O)C1=C(C)N(C)C(=O)NC1c1cc(Cl)c(O)c(OC)c1` (configuration not stated)?
TEAD-YAP inh: inactive; FBW7 act: inactive; MITF inh: inactive; GPR151 activ: inactive

What do the screens show for `CCC(=O)NC(c1ccccc1OC)c1ccc2cccnc2c1O` (configuration not stated)?
TEAD-YAP inh: 44; FBW7 act: inactive; MITF inh: inactive; GPR151 activ: inactive

Results for COc1cccc(C2(CC(=O)N3CCOCC3)CC(=O)N(CCN(C)C)C2=O)c1 (configuration not stated) ?
TEAD-YAP inh: inactive; FBW7 act: 2.0; MITF inh: inactive; GPR151 activ: inactive

Results for Nc1c(C(=O)Nc2nccs2)sc2nc3c(cc12)CCC3 ?
TEAD-YAP inh: 56; FBW7 act: inactive; MITF inh: inactive; GPR151 activ: inactive

How did COc1ccc(C(=O)C[N+]2=C(C)c3ccccc3CC2)cc1 do in these assays?
TEAD-YAP inh: inactive; FBW7 act: inactive; MITF inh: inactive; GPR151 activ: inactive

How did Cc1cc(Cl)c(OCCn2ccnc2)c(Br)c1 do in these assays?
TEAD-YAP inh: inactive; FBW7 act: inactive; MITF inh: inactive; GPR151 activ: inactive

How did O=[N+]([O-])c1cccc(S(=O)(=O)N2CCc3ccccc3C2)c1 do in these assays?
TEAD-YAP inh: inactive; FBW7 act: inactive; MITF inh: inactive; GPR151 activ: inactive

Results for O=c1cc2oc3cc(O)c(O)cc3c(-c3cccnc3)c-2cc1O ?
TEAD-YAP inh: inactive; FBW7 act: inactive; MITF inh: 100; GPR151 activ: inactive

How did CCCCOc1c(Cl)cc(C(=O)NNC(=O)c2ccc3c(c2)OCO3)cc1OC do in these assays?
TEAD-YAP inh: inactive; FBW7 act: inactive; MITF inh: inactive; GPR151 activ: inactive

How did Nc1c(C(=O)Nc2nccs2)sc2nc3c(cc12)CCCC3 do in these assays?
TEAD-YAP inh: 77; FBW7 act: inactive; MITF inh: inactive; GPR151 activ: inactive

Results for CC(=O)Nc1ccc(Nc2nc(-c3c(C)nc4ccccn34)cs2)cc1 ?
TEAD-YAP inh: 50; FBW7 act: inactive; MITF inh: inactive; GPR151 activ: inactive

Results for CCOc1ccc(S(=O)(=O)N2c3ccc(C)cc3C(C)=CC2(C)C)cc1 ?
TEAD-YAP inh: 64; FBW7 act: inactive; MITF inh: inactive; GPR151 activ: inactive

How did c1ccc(OCCNc2ccnc(-c3ccc(N4CCOCC4)nc3)n2)cc1 do in these assays?
TEAD-YAP inh: inactive; FBW7 act: inactive; MITF inh: inactive; GPR151 activ: inactive

How did O=C1N[C@@H](Cc2cnc[nH]2)C(=O)N2CCN(C(=O)NCc3ccccc3)C[C@H]12 do in these assays?
TEAD-YAP inh: inactive; FBW7 act: inactive; MITF inh: inactive; GPR151 activ: inactive

Results for CC(=O)c1ccc(-c2ccc(OCc3ccccn3)nc2)cc1 ?
TEAD-YAP inh: inactive; FBW7 act: inactive; MITF inh: inactive; GPR151 activ: inactive

How did N#Cc1c(NC(=O)c2cc(Cl)ccc2[N+](=O)[O-])sc2c1CCC2 do in these assays?
TEAD-YAP inh: 37.4; FBW7 act: inactive; MITF inh: inactive; GPR151 activ: inactive

Results for CC(CO)Nc1c2ccccc2nc2ccccc12 (configuration not stated) ?
TEAD-YAP inh: 38; FBW7 act: inactive; MITF inh: inactive; GPR151 activ: inactive

What do the screens show for `COc1ccc(COC(=O)N/N=C2\C[C@@H](O)[C@@H](O)[C@@H]3[C@@H]4C(=O)N(C[C@@H]5CCCO5)C(=O)[C@@H]4CC[C@H]23)cc1`?
FBW7 act: inactive; MITF inh: inactive; GPR151 activ: inactive

How did O=C1CCCN1CCCNc1nc(NCCCN2CCCC2=O)c2ncn(C3CCCCC3)c2n1 do in these assays?
TEAD-YAP inh: inactive; FBW7 act: inactive; MITF inh: inactive; GPR151 activ: inactive

How did O=C(Nc1ccccc1)c1ccc2nc(Nc3ccccn3)sc2c1 do in these assays?
TEAD-YAP inh: inactive; FBW7 act: inactive; MITF inh: inactive; GPR151 activ: inactive

Results for O=C(c1cc(-c2cccs2)[nH]n1)N1CCN(c2ccccc2F)CC1 ?
TEAD-YAP inh: inactive; FBW7 act: inactive; MITF inh: inactive; GPR151 activ: inactive

Results for O=C(O)c1cccc(OCc2ccccc2)c1 ?
TEAD-YAP inh: inactive; FBW7 act: inactive; MITF inh: inactive; GPR151 activ: inactive

Results for Cc1ccc(C)c(C(Nc2ccccn2)c2ccc3cccnc3c2O)c1 (configuration not stated) ?
TEAD-YAP inh: 76; FBW7 act: inactive; MITF inh: inactive; GPR151 activ: inactive

What do the screens show for `CCN1CCN(C(=O)CCCOc2ccccc2)CC1`?
TEAD-YAP inh: 43; FBW7 act: inactive; MITF inh: inactive; GPR151 activ: inactive

How did O=C(CSCc1ccccc1)NCc1ccc2c(c1)OCO2 do in these assays?
TEAD-YAP inh: inactive; FBW7 act: inactive; MITF inh: inactive; GPR151 activ: inactive

How did Cc1cnc(-c2ccc(C(=O)N3CCN(C)CC3)cc2)nc1NCCCN1CCCC1=O do in these assays?
TEAD-YAP inh: inactive; FBW7 act: inactive; MITF inh: inactive; GPR151 activ: inactive

What do the screens show for `CCOC(=O)/C(=N\Nc1ncnc2ccccc12)c1cccs1`?
TEAD-YAP inh: 36; FBW7 act: inactive; MITF inh: inactive; GPR151 activ: inactive

What do the screens show for `O=C(NCC(O)c1ccccc1)C(=O)NC1CCCCC1` (configuration not stated)?
TEAD-YAP inh: inactive; FBW7 act: inactive; MITF inh: inactive; GPR151 activ: inactive

What do the screens show for `CC(=O)Nc1ccc(Nc2nc(-c3ccc(C(N)=O)cc3)nc3c2ncn3C(C)C)cc1`?
TEAD-YAP inh: inactive; FBW7 act: inactive; MITF inh: inactive; GPR151 activ: inactive

Screening results as filed in PubChem BioAssay.
